# Data reported in PubChem BioAssay.
# For some assays here: Results with a measured potency or affinity are listed apart. Calls of active or inactive are those of the source.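 The calls were made as follows, unless noted: active = primary screen activator hit with a dose response curve and TRPC4 channel activation at any tested dose; inactive = no activation, no dose response, or not a primary hit.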
# What was measured:
# [1] = tested on: TRPC4 beta (transient receptor potential cation channel C4), mouse; test: TRPC4 cation channel opening, retest – cell-based, Fluo4 calcium, HEK293 TRPC4beta/mu-opioid, duplicates, 10 µM, confirmation (AID 2426;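 active = fluorescence ratio normalized to control raised more than 50% in primary screen plus both repeat runs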); conditions: Fluo4 calcium fluorescence, at 10 µM; stronger effect = higher value
# [2] = tested on: transient receptor potential cation channel C4 beta (TRPC4), mouse; test: TRPC4 cation channel opening, second retest – cell-based, second round, Fluo4, HEK293 TRPC4beta/mu-opioid, 1 µM, confirmation (AID 2461;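 active = primary screen active and over 50% activation in each of two duplicate runs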); conditions: Fluo4 calcium fluorescence, at 1 µM; stronger effect = higher value
# [3] = tested on: TRPC4 (transient receptor potential cation channel C4 beta), mouse; test: potentiation of DAMGO EC20 TRPC4 response – cell-based, second round, Fluo-4, HEK293 TRPC4beta/mu-opioid, 1 µM, confirmation (AID 2554;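 active = primary screen hit whose fluorescence ratio, in both repeats, exceeds the weak agonist control mean by 3 SD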); conditions: DAMGO EC20, Fluo-4 calcium flux, at 1 µM; stronger effect = higher value
# [4] = tested on: TRPC4 beta (transient receptor potential cation channel C4), mouse; test: potentiation of DAMGO EC20 TRPC4 response – cell-based, Fluo-4, HEK293 TRPC4beta/mu-opioid, confirmation (AID 2555;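 active = primary screen hit whose calcium fluorescence ratio, in both repeats, exceeds the weak agonist control mean by 3 SD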); conditions: DAMGO EC20, Fluo-4 calcium flux, at 10 µM; stronger effect = higher value
# [5] = target: Short transient receptor potential channel 4 (Mus musculus) (UniProt Q9QUQ5); test: blockers of DAMGO-evoked TRPC4 calcium flux – cell-based, Fluo4, HEK293 TRPC4beta/mu-opioid, confirmation (AID 2636;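 active = calcium signal cut by more than 3 SD below the full-agonist control yet still positive, in both repeats and the earlier primary screen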); conditions: at 10 µM; stronger effect = higher value
# Chain of Short transient receptor potential channel 4 (Mus musculus) (Q9QUQ5 whole entry, looked up): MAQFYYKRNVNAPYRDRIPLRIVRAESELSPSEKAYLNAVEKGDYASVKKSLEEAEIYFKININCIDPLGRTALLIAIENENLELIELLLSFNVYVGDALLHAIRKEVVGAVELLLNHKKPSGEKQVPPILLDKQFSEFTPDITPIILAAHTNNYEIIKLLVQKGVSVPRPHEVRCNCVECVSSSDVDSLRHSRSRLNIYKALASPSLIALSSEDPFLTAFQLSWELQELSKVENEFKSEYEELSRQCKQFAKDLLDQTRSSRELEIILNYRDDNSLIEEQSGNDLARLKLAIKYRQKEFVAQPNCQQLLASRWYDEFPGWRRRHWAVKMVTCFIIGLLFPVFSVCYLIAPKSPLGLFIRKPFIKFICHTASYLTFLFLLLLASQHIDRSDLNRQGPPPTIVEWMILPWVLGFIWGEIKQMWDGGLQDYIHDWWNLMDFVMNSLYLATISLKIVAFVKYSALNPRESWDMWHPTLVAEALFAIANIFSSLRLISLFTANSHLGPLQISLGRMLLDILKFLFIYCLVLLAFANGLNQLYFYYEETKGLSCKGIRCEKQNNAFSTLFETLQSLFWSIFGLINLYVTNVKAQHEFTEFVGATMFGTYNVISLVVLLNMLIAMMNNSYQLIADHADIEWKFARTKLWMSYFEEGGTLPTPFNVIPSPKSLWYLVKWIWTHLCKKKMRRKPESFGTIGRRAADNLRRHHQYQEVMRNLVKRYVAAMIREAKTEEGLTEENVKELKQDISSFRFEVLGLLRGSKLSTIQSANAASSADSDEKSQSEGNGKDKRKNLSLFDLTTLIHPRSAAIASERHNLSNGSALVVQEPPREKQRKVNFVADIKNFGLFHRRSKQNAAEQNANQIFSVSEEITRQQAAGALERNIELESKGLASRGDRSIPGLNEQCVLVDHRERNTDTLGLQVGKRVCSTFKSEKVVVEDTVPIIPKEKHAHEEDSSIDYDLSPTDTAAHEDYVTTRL
# [6] = target: Short transient receptor potential channel 4 (Mus musculus) (UniProt Q9QUQ5); test: blockers of DAMGO-evoked TRPC4 calcium flux – cell-based, second round, Fluo4, HEK293 TRPC4beta/mu-opioid, 1 µM, confirmation (AID 2637;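 active = calcium signal ratio cut to more than 3 SD under the fully stimulated control mean yet still positive, in both repeats and the primary screen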;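 as to inhibition: percent of integrated ratio relative to wells lacking test compound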); conditions: at 1 µM; stronger effect = higher value
# [7] = target: Short transient receptor potential channel 4 (Mus musculus) (UniProt Q9QUQ5); test: calcium entry via TRPC4 opening agents – cell-based, HEK293 TRPC4/mu-opioid, Fluo-4 calcium, dose response (AID 434937)
# [8] = target: Short transient receptor potential channel 4 (Mus musculus) (UniProt Q9QUQ5); test: potentiation of DAMGO-evoked TRPC4 calcium signal – cell-based, HEK293 TRPC4/mu-opioid, Fluo-4 calcium, EC20 DAMGO, dose response (AID 434941;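 active = earlier screen potentiator hit that boosts the TRPC4 ion channel at some dose, with a dose response; inactive = no potentiation, no dose response, or not a prior hit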;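 also: calcium entry triggered by an EC20 dose of DAMGO at the co-expressed mu-opioid receptor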)
# [9] = target: Short transient receptor potential channel 4 (Mus musculus) (UniProt Q9QUQ5); test: block of DAMGO-driven TRPC4 calcium entry – cell-based, HEK293 TRPC4/mu-opioid, Fluo-4 calcium, dose response (AID 434942;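 active = primary screen inhibitor hit that blocks the TRPC4 channel at some tested dose, yielding a dose curve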)
# [10] = target: Short transient receptor potential channel 6 (Mus musculus) (UniProt Q61143); test: TRPC6 blockade by TRPC4 inhibitor hits – cell-based, HEK293, membrane potential dye, duplicate, selectivity assay for TRPC4 inhibitor project, confirmation (AID 434948;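 active = active in primary screen and both duplicates, each dropping signal beyond three positive-control SD with fluorescence still positive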); conditions: HEK293 TRPC6, membrane potential dye fluorescence, at 10 µM, stimulated with maximal-effect acetylcholine; stronger effect = higher value
# Chain of Short transient receptor potential channel 6 (Mus musculus) (Q61143 whole entry, looked up): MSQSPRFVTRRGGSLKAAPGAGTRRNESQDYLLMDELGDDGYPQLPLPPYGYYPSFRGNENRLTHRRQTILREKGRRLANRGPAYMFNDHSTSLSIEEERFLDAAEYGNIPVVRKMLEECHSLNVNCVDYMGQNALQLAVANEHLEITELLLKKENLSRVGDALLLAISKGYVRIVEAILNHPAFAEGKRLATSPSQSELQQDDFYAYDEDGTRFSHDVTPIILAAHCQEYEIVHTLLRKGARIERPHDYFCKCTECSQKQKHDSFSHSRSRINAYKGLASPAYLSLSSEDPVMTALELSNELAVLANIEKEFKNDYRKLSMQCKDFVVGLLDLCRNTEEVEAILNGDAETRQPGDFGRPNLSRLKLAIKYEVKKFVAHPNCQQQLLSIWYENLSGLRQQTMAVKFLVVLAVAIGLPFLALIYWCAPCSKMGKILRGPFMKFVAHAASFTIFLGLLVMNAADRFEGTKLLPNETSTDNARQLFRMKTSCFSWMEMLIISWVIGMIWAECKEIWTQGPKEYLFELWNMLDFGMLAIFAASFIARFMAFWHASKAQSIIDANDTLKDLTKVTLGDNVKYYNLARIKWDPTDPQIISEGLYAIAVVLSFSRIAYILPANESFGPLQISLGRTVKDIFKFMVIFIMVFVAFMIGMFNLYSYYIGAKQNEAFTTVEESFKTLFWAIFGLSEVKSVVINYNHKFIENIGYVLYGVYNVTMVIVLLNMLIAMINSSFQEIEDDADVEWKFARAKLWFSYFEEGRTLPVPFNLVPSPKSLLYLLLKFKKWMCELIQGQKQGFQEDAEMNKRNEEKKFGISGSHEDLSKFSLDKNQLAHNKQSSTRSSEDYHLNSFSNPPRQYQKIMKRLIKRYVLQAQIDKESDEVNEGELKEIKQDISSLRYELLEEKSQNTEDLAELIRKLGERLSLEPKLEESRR
# [11] = target: Short transient receptor potential channel 6 (Mus musculus) (UniProt Q61143); test: TRPC6 opening by TRPC4 activator hits – cell-based, HEK293, membrane potential dye, duplicate, selectivity assay for TRPC4 activator project, confirmation (AID 434950;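 active = membrane potential signal rise above negative control mean plus 3 SD in both duplicates, also active in the earlier TRPC4 screen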); conditions: HEK293 TRPC6, membrane potential fluorescence, at 10 µM; activation: stronger effect = higher value; outcome: activation
# [12] = target: Short transient receptor potential channel 6 (Mus musculus) (UniProt Q61143); test: positive modulators of mouse TRPC6 channel – HEK293 cells, membrane potential dye, duplicate, selectivity assay for TRPC4 potentiator project, confirmation (AID 434952;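 active = compound raising the membrane signal above positive-control mean plus 3 SD in both repeats, and a primary screen hit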); conditions: HEK293 TRPC6, membrane potential dye fluorescence, at 10 µM, maximal acetylcholine added after compound; stronger effect = higher value
# [13] = target: Short transient receptor potential channel 4 (Mus musculus) (UniProt Q9QUQ5); test: calcium flux activators in TRPC4/5HT1a cells, counter-screen for TRPC4 activator project, cell-based, second counter screen, HEK293 TRPC4/5HT1a, Fluo-4 (AID 434977;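 active = calcium signal rise above buffer-control mean plus 5 SD in both duplicates, and also a hit in the primary screen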); conditions: Fluo-4 calcium flux, at 10 µM; stronger effect = higher value
# [14] = serotonin-gated TRPC4 signal block – cell-based, second counter screen, HEK293 TRPC4/5HT1a, Fluo-4, counter-screen for TRPC4 inhibitor project, confirmation (AID 434978;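 active = primary screen active whose calcium signal fell more than 3 SD beyond the full-serotonin control mean in both duplicate plates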;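 as to outcome: serotonin given first at submaximal then at maximal dose after compound preincubation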); conditions: Fluo-4 calcium flux, at 10 µM, serotonin added to trigger calcium flux; stronger effect = higher value
# [15] = tested on: TRPC4 (mouse), co-expressed with 5HT1a in HEK293; test: enhancement of serotonin-evoked TRPC4 response – cell-based, second counter screen, HEK293 TRPC4/5HT1a, Fluo-4, counter-screen for TRPC4 potentiator project, confirmation (AID 434979;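 active = signal rise over 3 SD above mean of control wells given weak agonist, in both repeats and first screen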); conditions: Fluo-4 calcium flux, at 10 µM, serotonin added at its EC20 dose; stronger effect = higher value
# [16] = nonspecific calcium rise without TRPC4 – cell-based, HEK293 mu-opioid receptor line, counter-screen for TRPC4 activator project, confirmation (AID 449723;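 active = hit in primary screen, with calcium signal over 5 SD above buffer well mean in both duplicates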;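 also: counter screen cells carry the mu-opioid receptor alone and lack TRPC4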); conditions: HEK293 mu-opioid cells, Fluo-4 calcium fluorescence, at 10 µM; stronger effect = higher value
# [17] = nonspecific potentiation of DAMGO calcium response – cell-based, HEK293 mu-opioid receptor line, counter-screen for TRPC4 allosteric potentiator project, confirmation (AID 449724;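 active = calcium signal rise more than 3 SD above the low-dose agonist control mean, in both duplicate plates and the primary screen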); conditions: HEK293 mu-opioid receptor cells, Fluo-4 calcium flux, at 10 µM, compound added before EC20 DAMGO stimulus; stronger effect = higher value
smiles,measurement,setting,value
CN(C)C(CNC(=O)c1ccc(S(=O)(=O)NCc2ccco2)cc1)c1ccccc1 (centres undefined),outcome,[1],inactive
same,outcome,[2],inactive
same,outcome,[3],inactive
same,outcome,[4],inactive
same,outcome,[5],inactive
same,outcome,[6],inactive
same,outcome,[7],inactive
same,outcome,[8],inactive
same,outcome,[9],inactive
same,outcome,[10],inactive
same,outcome,[11],inactive
same,outcome,[12],inactive
same,outcome,[13],inactive
same,outcome,[14],inactive
same,outcome,[15],inactive
same,outcome,[16],inactive
same,outcome,[17],inactive
CC1CC(C)CN(CCCNC(=O)C2CCCN(c3ncnc4c3nc3n4CCCCC3)C2)C1 (centres undefined),outcome,[1],inactive
same,outcome,[2],inactive
same,potentiation,[3],18% (active)
same,outcome,[4],inactive
same,outcome,[5],inactive
same,outcome,[6],inactive
same,outcome,[7],inactive
same,outcome,[8],inactive
same,outcome,[9],inactive
same,outcome,[10],inactive
same,outcome,[11],inactive
same,outcome,[12],inactive
same,outcome,[13],inactive
same,outcome,[14],inactive
same,potentiation,[15],17.1% (active)
same,outcome,[16],inactive
same,outcome,[17],inactive
CN(C)CCCSc1nc(-c2ccccc2)nc2c1CCC2,outcome,[1],inactive
same,outcome,[2],inactive
same,potentiation,[3],8% (active)
same,outcome,[4],inactive
same,outcome,[5],inactive
same,outcome,[6],inactive
same,outcome,[7],inactive
same,outcome,[8],inactive
same,outcome,[9],inactive
same,outcome,[10],inactive
same,outcome,[11],inactive
same,outcome,[12],inactive
same,outcome,[13],inactive
same,outcome,[14],inactive
same,outcome,[15],inactive
same,outcome,[16],inactive
same,outcome,[17],inactive
O=S(=O)(c1ccc(Cl)cc1Br)N1CCCCC1,outcome,[1],inactive
same,outcome,[2],inactive
same,outcome,[3],inactive
same,outcome,[4],inactive
same,outcome,[5],inactive
same,outcome,[6],inactive
same,outcome,[7],inactive
same,outcome,[8],inactive
same,outcome,[9],inactive
same,outcome,[10],inactive
same,outcome,[11],inactive
same,outcome,[12],inactive
same,outcome,[13],inactive
same,outcome,[14],inactive
same,outcome,[15],inactive
same,outcome,[16],inactive
same,outcome,[17],inactive
CCN1CCN(CCC(=O)Nc2ccccc2OC)CC1,outcome,[1],inactive
same,outcome,[2],inactive
same,outcome,[3],inactive
same,potentiation,[4],11% (active)
same,outcome,[5],inactive
same,outcome,[6],inactive
same,outcome,[7],inactive
same,outcome,[8],inactive
same,outcome,[9],inactive
same,outcome,[10],inactive
same,outcome,[11],inactive
same,outcome,[12],inactive
same,outcome,[13],inactive
same,outcome,[14],inactive
same,potentiation,[15],17.3% (active)
same,outcome,[16],inactive
same,outcome,[17],inactive
COc1ccccc1C1/C(=C(\O)c2ccc3c(c2)OCCO3)C(=O)C(=O)N1Cc1cccnc1 (centres undefined),outcome,[1],inactive
same,outcome,[2],inactive
same,outcome,[3],inactive
same,outcome,[4],inactive
same,inhibition,[5],82% (active)
same,inhibition,[6],63% (active)
same,outcome,[7],inactive
same,outcome,[8],inactive
same,outcome,[9],inactive
same,outcome,[10],inactive
same,outcome,[11],inactive
same,outcome,[12],inactive
same,outcome,[13],inactive
same,inhibition,[14],41.7% (active)
same,outcome,[15],inactive
same,outcome,[16],inactive
same,outcome,[17],inactive
Cc1cc(Nc2ccc3c(c2)OCCO3)c2ccccc2n1,outcome,[1],inactive
same,outcome,[2],inactive
same,outcome,[3],inactive
same,outcome,[4],inactive
same,outcome,[5],inactive
same,outcome,[6],inactive
same,outcome,[7],inactive
same,outcome,[8],inactive
same,outcome,[9],inactive
same,outcome,[10],inactive
same,outcome,[11],inactive
same,outcome,[12],inactive
same,outcome,[13],inactive
same,outcome,[14],inactive
same,outcome,[15],inactive
same,outcome,[16],inactive
same,outcome,[17],inactive
